Assay outcomes deposited in PubChem by several laboratories.
Sampled rows, rich in hits. Any-hit rate of the full collection: about 2.1%.
PrP UTR inh = inhibition of PrP 5' UTR reporter expression. cell-based PrP 5' UTR mRNA reporter, plate reader. inhibition, % (test concentration not listed). hit rate 0.35% among 340,000. AID 488862, 2010; in the data active means inhibition above about 52%; further: 0 = median of the neutral control wells
PfHsp40 rescue = rescue of yeast from PfHsp40 toxicity, primary screen, S. cerevisiae, ATP luminescence | hit rate 0.68% among 340,000 | S. cerevisiae expressing PfHsp40, growth rescue | growth rescue, % at 12.5 µM; in the data active means growth rescue above about 28%, passing the limit was not always enough;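 further: yeast W303a lacking pdr1 and pdr3 grown in galactose medium; growth measured after three days at 30 °C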
ugtP null kill = growth inhibition of ugtP-null S. aureus, primary screen, RN4220 ugtP deletion, OD600; 16 h; growth inhibition, % (test concentration not listed); hit rate 0.54% among 330,000; AID 1259309, 2017; in the data active means growth inhibition above about 68%;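 further: plate controls were untreated wells for no effect and antibiotic for full effect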
RN4220 kill = growth inhibition of S. aureus RN4220, primary screen, OD600; 16 h; inhibition, % (test concentration not listed); hit rate 0.33% among 330,000; AID 1259311, 2017; in the data active means inhibition above about 85%;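 further: plate controls were untreated cells for no effect and reference antibiotic for full effect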
CCHF vOTU inh-1 = CCHFV vOTU protease inhibitors, primary screen, biochemical, Pep-AMC substrate, fluorescence | Crimean-Congo hemorrhagic fever virus L polyprotein viral ovarian tumor (vOTU) protease … | inhibition, % at 11.5 µM | hit rate 0.55% among 370,000 | AID 651958, 2012; further: 0% = vehicle wells with enzyme and 100% = no enzyme wells
PrPC TRFRET = inhibitors of human cell surface prion protein PrPC, primary screen, cell-based, TR-FRET; TR-FRET read-out; inhibition, % at 13.8 µM; hit rate 0.43% among 370,000; AID 720596, 2013; in the data active means inhibition above about 24%; further: 0% = median of the test wells and 100% = reference compound wells
CCHF vOTU inh-2 = CCHFV vOTU protease inhibitors, confirmation, biochemical, Pep-AMC substrate, fluorescence | shares compounds with CCHF vOTU inh-1 | Recombinant CCHFV vOTU | inhibition, % at 11.5 µM | hit rate 17% among 1,900 | AID 686976, 2013
* hit, by the source's call; nt = no result given. Unless noted, no stated cut-off is given here; in the data, active means inhibition above about 30%; inactive means the rest.

SMILES	PrP UTR inh	PfHsp40 rescue	ugtP null kill	RN4220 kill	CCHF vOTU inh-1	PrPC TRFRET	CCHF vOTU inh-2
OCC1OC(n2ccc3c2ncn2ncnc32)C(O)C1O (stereo not drawn)	nt	nt	nt	nt	10	-6	nt
CCOC(=O)CSc1nc(-c2ccc(OC)cc2)ns1	-7	-1	12	14	33*	1	0
O=C1c2ccccc2C(=O)c2[nH]c(=O)[nH]c21	-8	-1	23	44	79*	-20	75*
Cc1cc(=O)c2c(o1)C(=O)c1occc1C2=O	-14	0	nt	nt	106*	-18	48*
Cc1nnc(N/N=C/c2ccccc2F)n1N	-16	-1	nt	nt	75*	0	-14
COc1ccc(C(=O)Nc2cccc(C(C)=NNC(=O)c3ccc([N+](=O)[O-])c(C)c3)c2)cc1OC	nt	nt	4	-2	nt	nt	nt
Cc1ccc([C@@H]2CC=C(C(=O)O)[C@H](c3ccc(Br)cc3)N2S(=O)(=O)c2ccccc2C)cc1	-12	318*	24	23	39*	11	12
O=C(C=Cc1cccs1)N1CCC2(CC1)Oc1ccc(Cl)cc1C(=O)C21CC(c2ccc(Cl)cc2)=NO1 (stereo not drawn)	nt	nt	-5	2	nt	nt	nt
CN(CC(=O)Nc1ccccc1Cl)C(=O)COC(=O)c1ccc([N+](=O)[O-])s1	-6	2	8	16	78*	-38	39*
CSC1=N/C(=C\c2ccc(C)o2)C(=O)S1	-4	-1	16	4	30*	3	-8
COc1ccc(N=C2SC(=Cc3cccs3)C(=O)N2CC(C)C)cc1	nt	nt	4	-10	nt	nt	nt
COc1cc(OC)c(OC)cc1C=NNc1ccc(Cl)nn1	nt	nt	13	3	nt	nt	nt
O=[N+]([O-])c1ccc(N/N=C/c2ccc(O)c(O)c2O)c(S(=O)(=O)N2CCOCC2)c1	-26	4	nt	nt	34*	-7	4
CC(CC(=O)Nc1ccccc1)=NNC(=O)COc1ccc(C)cc1Br	nt	nt	2	1	nt	nt	nt
Cc1ccc(C(=O)NC(=CCl)P(=O)(c2ccccc2)c2ccccc2)cc1	nt	nt	-1	5	nt	nt	nt
O=C(CCCN1C(=O)/C(=C/c2ccccc2)SC1=S)Nc1ccc(C(=O)O)c(O)c1	-31	0	nt	nt	30*	-11	5
O=c1[nH]c2c(s1)C(c1ccco1)C1C3CCC(C3)C1S2 (stereo not drawn)	-11	1	5	2	32*	3	-10
COC1=C(Nc2ccc(O)cc2)C(=O)c2ccccc2C1=O	-84	-1	9	41	40*	-26	5
CC(=NNC(=O)c1ccc(Cl)cc1)c1ccc(Br)s1	nt	nt	-11	-3	nt	nt	nt
CC1(Cc2ccc(F)cc2)C(=O)Nc2ccc(S(=O)(=O)NC3CCCCC3)cc21 (stereo not drawn)	nt	nt	nt	nt	44*	22	-6
O=C(NN=Cc1cccs1)C(O)c1ccccc1 (stereo not drawn)	nt	nt	2	2	nt	nt	nt
C[C@@H]1CCCCO[C@H](CN(C)C(=O)Cc2ccccc2)[C@@H](C)CN([C@H](C)CO)C(=O)c2cc(NC(=O)Nc3ccccc3)ccc2O1	nt	nt	nt	nt	31*	-3	-12
Cc1ccc([C@@H]2CC(=O)[C@@H]3CN(S(=O)(=O)c4ccc(C)cc4)[C@H](c4ccc(Cl)cc4)C[C@@H]3N2S(=O)(=O)c2ccc(Cl)cc2)cc1	nt	nt	nt	nt	31*	-6	-20
O=C1NNC(c2ccccc2)=N/C1=C\c1ccccc1Cl	-11	3	-15	7	54*	-2	43*
C[C@H]1CCC(=O)N([C@H](COc2ccccc2)Cc2ccccc2)CC1	-29	1	nt	nt	31*	12	6
SMILES	PrP UTR inh	PfHsp40 rescue	ugtP null kill	RN4220 kill	CCHF vOTU inh-1	PrPC TRFRET	CCHF vOTU inh-2
CCCCn1c(NS(=O)(=O)c2ccccc2)c(S(=O)(=O)c2ccc(C)cc2)c2nc3ccccc3nc21	-14	-1	-25	4	108*	-9	51*
C[C@@H]1CCCCO[C@H](CN(C)Cc2ccc(Cl)c(Cl)c2)[C@H](C)CN([C@@H](C)CO)C(=O)c2cc(NC(=O)Nc3ccc(F)cc3)ccc2O1	nt	nt	nt	nt	31*	-6	-14
O=[N+]([O-])c1ccc(N/N=C/c2c[nH]c3ccccc23)c(S(=O)(=O)Nc2ccc(Cl)cc2)c1	-16	0	nt	nt	3	0	nt
S=C(Nc1ccc(Cl)cc1)Nc1cccc2cnccc12	-32	105*	-16	-2	58*	-7	89*
COC(=O)CCC(=O)OC1(C)C(=O)C2=CN(CCc3ccccn3)C(c3ccc(OC)cc3)=CC2=C(Br)C1=O (stereo not drawn)	-21	-1	nt	nt	nt	nt	nt
Cc1ccc(S(=O)(=O)N2[C@@H](c3ccc(C(C)(C)C)cc3)C(C(=O)O)=CC[C@H]2c2ccc3c(c2)OCO3)cc1	-6	0	-1	6	30*	7	3
COc1ccc(C=NNC(=O)c2ccc(COc3cccc4cccnc34)cc2)cc1O	nt	nt	4	4	nt	nt	nt
Cc1cc(C(=O)OCC(=O)N2CCOCC2)c2ccccc2n1	-2	-1	0	0	34*	4	-13
O=C(Nc1ccc(F)cc1)c1ccccc1Oc1ccc(C(F)(F)F)cc1[N+](=O)[O-]	-16	4	-15	-1	31*	4	-5
O=C(CCN1CCN(c2ccccc2)CC1)NN=Cc1ccccc1O	nt	nt	4	16	nt	nt	nt
CN(C)c1ccc(N/C=C/C(=O)c2ccco2)cc1	-23	-1	-10	7	68*	-16	-2
Cc1nn(-c2cccc(Cl)c2)c2c1C(c1cccnc1)C(C#N)=C(N)O2 (stereo not drawn)	-5	0	-8	0	35*	-6	-20
O=C(NN=CC1CC=CCC1)c1cc2ccccc2cc1O (stereo not drawn)	nt	nt	-7	2	nt	nt	nt
COC(=O)c1cc(S(=O)(=O)N2CCOCC2)c(Cl)cc1N1CCOCC1	-32	-1	-2	2	1	-1	nt
COc1ccc(C2CC(=O)C=C(c3cc(Cl)ccc3OC)C2)cc1 (stereo not drawn)	nt	nt	5	4	nt	nt	nt
O=C(NN=Cc1ccccn1)c1cc(C2CC2)[nH]n1	nt	nt	6	6	nt	nt	nt
O=C1CN(/N=C/c2ccc([N+](=O)[O-])o2)C(=O)N1	nt	nt	nt	nt	29	-51	nt
CC(C)(C)c1ccc(S(=O)(=O)NC(=O)C2(C)CCN2C(=O)C2(c3ccc(Cl)cc3)CC2)cc1 (stereo not drawn)	nt	nt	nt	nt	31*	-2	-4
O=C(Cn1ccccc1=S)c1ccc(Cl)c(Cl)c1	nt	nt	-2	2	-9	-3	nt
